Data as given in PubChem BioAssay (NCATS).
Inconclusive results are not listed. Values without a mark were called inactive. The source made the active and inactive calls. The call rests on the fitted dose curve; in most records, active means well fitted cell-killing curve with a large enough effect; inconclusive means small, poorly fitted or top-dose-only effect, or effect the other way; inactive means no such curve, though single readings can be large or run the other way.

Assay: qHTS of pediatric cancer cell lines to identify multiple opportunities for drug repurposing: Confirmatory screen for SJ-GBM2 cells (AID 1347116);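 further: 48 hour compound exposure; nearly all actives have a fitted effect of over 60% in size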
Details: SJ-GBM2 glioblastoma cells, viability; series mostly up to 45.9 µM; activity change, negative = cytotoxic: at the top concentration
Source text: Drug repurposing or repositioning has been offered as a strategy for drug development in oncology programs. This approach has special potential for childhood cancers and other rare or orphan diseases, where the expected return on new drug development has been a disincentive to pharmaceuticals.
In this project we exploit the poly-pharmacology of drugs to discover new indications via phenotypic screening of a panel of 19 well-characterized cell lines derived from solid tumors seen in children and adolescents. The goal is to identify approved drugs with previously unrecognized anticancer properties that has the potential to reveal new mechanisms and biological processes involved in carcinogenesis or drug resistance. We employed a titration-based paradigm (quantitative high-throughput screening or qHTS), where all compounds were tested at multiple concentrations for their effect on cell viability. Concentration-response curves (CRCs) were derived directly from the primary screen, and both potency and efficacy values were used to identify compounds with robust bioactivity profiles. We screened the NIH Chemical Genomics Center (NCGC) Pharmaceutical Collection (NPC) and Mechanism Interrogation Plate (MIPE) small molecule collections of approved and investigational compounds against these cell lines; and measured metabolically active cells after 48 hours of compound treatment as a proxy for cell viability.
Assay Submitter: Nathalia J. Martinez, National Center for Advancing Translational Sciences, National Institutes of Health, Rockville, MD, USA; email: natalia.martinez@nih.gov
[1] Shen, M et al. Quantitative high-throughput phenotypic screening of pediatric cancer cell lines identifies multiple opportunities for drug repurposing. Oncotarget 2017 Dec 19;9(4):4758-4772. PMID 29435139.
The cells were obtained from University of North Carolina (UNC), Pediatric Preclinical Testing Program (PPT), and Coriell Institute (CI).
qHTS cell viability assay:
Cells were assayed in growth media at a density of 500-1,000 cells/well. Five microliters of cells were dispensed into 1,536-well, white, solid-bottom, TC-treated plates (Greiner Bio One) using a multidrop dispenser and incubated at 37 degrees C, 5% CO2, under a humidified atmosphere for 5 hours. Twenty-three nanoliters of compounds and controls (neutral control DMSO or positive control bortezomib at final concentration of 2.3 µM) were subsequently transferred by Kalypsys pintool. For primary screens, the MIPE collection was tested at 11-point dilutions (final concentrations range from 0.78 nM to 46 µM) and the NPC collection at 8-point dilutions (final concentrations range from 0.59 nM to 46 µM). Compounds tested in follow-up screens were assayed at 11-point dilutions. Cells were incubated for 48 hours, followed by addition of 3 uL of CellTiter-Glo (Promega). After a 15 min incubation at room temperature, samples were analyzed for luminescence intensity using a ViewLux High-throughput CCD imager equipped with clear filters.
Potency means the concentration at half of the fitted maximal effect.

Row | SMILES | activity change, negative = cytotoxic [%] | outcome | Potency
1 | CN(C)CCCN1c2ccccc2CCc2ccc(Cl)cc21 | -19.2 | – | –
2 | NC12CC3CC(CC(C3)C1)C2 | – | inactive | –
3 | CCC1(c2ccccc2)C(=O)NCNC1=O | 1.76 | – | –
4 | CCCCc1oc2ccccc2c1C(=O)c1cc(I)c(OCCN(CC)CC)c(I)c1 | – | – | 79400 nM (active)
5 | O=C(Nc1ccc([N+](=O)[O-])cc1Cl)c1cc(Cl)ccc1O | – | – | 4070 nM (active)
6 | CC#C[C@]1(O)CC[C@H]2[C@@H]3CCC4=CC(=O)CCC4=C3[C@@H](c3ccc(N(C)C)cc3)C[C@@]21C | -14.7 | – | –
7 | CC[C@@]1(O)C(=O)OCc2c1cc1n(c2=O)Cc2cc3c(CN(C)C)c(O)ccc3nc2-1 | – | – | 1310 nM (active)
8 | Clc1ccc2nsnc2c1NC1=NCCN1 | 29.9 | – | –
9 | CC(C)Cc1ccc(C(C)C(=O)O)cc1 (stereo unspecified) | – | – | 1310 nM (active)
10 | O=C1c2c(O)ccc(O)c2C(=O)c2c(NCCNCCO)ccc(NCCNCCO)c21 | – | – | 2080 nM (active)
11 | Clc1ccc(C(c2ccccc2Cl)C(Cl)Cl)cc1 (stereo unspecified) | – | inactive | –
